# Assay results reported in PubChem BioAssay.
# Values joined by “and” are separate entries in the source; they are usually repeats but may differ in a detail not shown here. Identical values can stand only once. Active and inactive are the calls of the source. Cut-off read from the data, not from the text of the source, unless noted: active = inhibition above about 80%; inactive = the rest.
# Legend:
# [1] = compounds altering viability of human ES cells (AID 493140; call rule not given here;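 note: cells exposed to compounds for four days before counting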); settings: human embryonic stem cell survival screen; stronger effect = higher value
# [2] = P. berghei load reduction in hepatocytes – cell-based, HepG2, luciferase luminescence, HepG2 viability, primary screen (AID 624349; in the data active = parasite load remaining mostly below about 12%, no sharp cut-off; inactive = mostly above about 10%;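 note: 100% = mean of DMSO negative control wells on the same plate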); settings: P. berghei liver stage in HepG2, luciferase luminescence, concentration not given here; parasite load remaining: stronger effect = lower value; viability: measured here: HepG2 viability without parasites
# [3] = viability loss with induced miR-34 in A549 – imaging, A549 dox-inducible miR-34, nuclei and caspase counts, primary screen (AID 1347080;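 active = compounds whose cell count with miR-34 switched on is under 0.7 times the count with it off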); settings: A549 miR-34 inducible, Hoechst nuclei count, 48 h
# [4] = MELAS cybrid and Rieske KO viability enhancers – cell-based, MELAS cybrids, Rieske KO mouse fibroblasts, CellTiter-Glo, primary screen (AID 1508586;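 active = mean z-score across replicates of 1.96 or higher in either the MELAS or the Rieske mutant cell line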;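 note: z relative to plate mean and SD of compound and empty wells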); settings: low glucose
# [5] = growth inhibition, single agent or in combination, cell-based, chromothripsis tumors, cisplatin or BGB combos (AID 1671449); settings: LFS_MB_P medulloblastoma cells;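 note: cells exposed for 96 hours; 0% = vehicle DMSO and 100% = killing by high DMSO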
# [6] = growth inhibition, single agent and combos, cell-based, chromothripsis tumors, cisplatin or BGB combos (AID 1671450); settings: HDN33 neuroblastoma cells, stronger effect = higher value;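 note: cells exposed to compound for four days; 0% = vehicle DMSO and 100% = cell killing by high DMSO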
# [7] = growth inhibition, single agents and combos, ICB984, cell-based, cisplatin or BGB combos, synergistic combos for chromothripsis tumors (AID 1671451; call rule not given here;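 note: cells exposed for 96 hours before readout; 0% = vehicle DMSO and 100% = killing by high DMSO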); settings: ICB984 medulloblastoma cells, drug combinations, stronger effect = higher value
# [8] = growth inhibition, single agents and combos, LFS_MB_1R, cell-based, cisplatin or BGB combos, synergistic combos for chromothripsis tumors (AID 1671452); settings: LFS_MB_1R medulloblastoma cells, stronger effect = higher value;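 note: cells exposed for 96 hours before readout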
# [9] = growth inhibition, single agents and combos, HTB85, cell-based, BGB or cisplatin IC20 combos, synergistic combos for chromothripsis tumors (AID 1671453); settings: HTB85 osteosarcoma cells, drug combinations, stronger effect = higher value;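 note: cells exposed for 96 hours before readout; 0% = vehicle DMSO and 100% = high DMSO killing control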
# [10] = growth inhibition, single agents and combos, CRL2098, cell-based, BGB or cisplatin IC20 combos, synergistic combos for chromothripsis tumors (AID 1671454); settings: CRL2098 osteosarcoma cells, drug combinations, stronger effect = higher value;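 note: cells exposed for 96 h before readout; 0% = vehicle DMSO and 100% = killing by high DMSO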
# [11] = growth inhibition, single agents and combos, HD-MB03, cell-based, BGB or cisplatin IC20 combos, synergistic combos for chromothripsis tumors (AID 1671455; in the data active = inhibition above about 83%;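 note: 0% = vehicle DMSO and 100% = high DMSO as cytotoxic control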); settings: HD-MB03 medulloblastoma cells, stronger effect = higher value
# [12] = growth inhibition, single agents and combos, UWB1.289, cell-based, BGB or cisplatin combos, synergistic combos for chromothripsis tumors (AID 1671456); settings: UWB1.289 ovarian carcinoma cells, stronger effect = higher value;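 note: cells exposed to compound for four days; 0% = vehicle DMSO and 100% = killing by high DMSO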
# [13] = growth inhibition, single agents and combos, LFS_MB_2R, cell-based, cisplatin combos, synergistic combos for chromothripsis tumors (AID 1671457); settings: LFS_MB_2R medulloblastoma cells, stronger effect = higher value;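 note: cells exposed to compound for four days before readout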
# [14] = growth inhibition, MDA-MB-436, cell-based, BGB or cisplatin combos, synergistic combos for chromothripsis tumors (AID 1671458; call rule not given here;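 note: cells exposed for 96 hours; 0% = vehicle DMSO and 100% = killing by high DMSO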); settings: MDA-MB-436 breast carcinoma growth inhibition, drug combinations, stronger effect = higher value
# [15] = UWB1.289_BRCA1 ovarian cancer growth, cell-based, BGB or cisplatin combinations (AID 1671459); settings: UWB1.289 BRCA1 ovarian carcinoma, drug combinations, stronger effect = higher value
# [16] = drug combination toxicity in non-malignant astrocytes – cell-based, BGB or cisplatin IC20 combos, cytotoxicity control for chromothriptic childhood tumor combination screen (AID 1671460); settings: Human astrocytes, viability inhibition, drug combinations, at 0.5 µM, stronger effect = higher value;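 note: cells exposed to compounds for 96 hours before viability readout; 0% = vehicle and 100% = killing control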
# [17] = BT084 cell growth, single and combined drugs, ICGC_MB145, cisplatin and BGB IC40 combos (AID 1671461); settings: BT084 medulloblastoma cells, drug combinations, stronger effect = higher value;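 note: cells exposed to drugs for 96 hours; 0% = vehicle DMSO and 100% = high DMSO full killing control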
# [18] = RCMB18 cell growth, single agent and combined, cisplatin and BGB IC40 combos (AID 1671462); settings: RCMB18 medulloblastoma cells, stronger effect = higher value;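 note: cells exposed to compound for four days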
# [19] = CRL1545 cell growth, single agent and combined, cisplatin and BGB IC20 combos (AID 1671464); settings: CRL1545 osteosarcoma cells, stronger effect = higher value;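 note: cells exposed to compound for 96 hours before readout; 0% = vehicle DMSO and 100% = high DMSO killing control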
# [20] = stronger effect = lower value, cell number ratio, induced over uninduced
# [21] = measured here: relative caspase fold change +Dox/-Dox
# [22] = measured here: total cells with miR-34 induction, stronger effect = lower value
# [23] = measured here: total cells without miR-34 induction
# [24] = MELAS cybrid survival, CellTiter-Glo 48 h, stronger effect = higher value
# [25] = Rieske KO mouse fibroblast survival, CellTiter-Glo 72 h
# [26] = measured here: combination with BGB IC40, at 0.05 µM
# [27] = measured here: with BGB IC20 combination, at 0.5 µM
# [28] = measured here: with cisplatin IC20 combination, at 0.5 µM
# [29] = measured here: combination with cisplatin, at 0.5 µM
# [30] = measured here: combination with cisplatin, at 5 µM
smiles,measurement,setting,value
CNCCC=C1c2ccccc2C=Cc2ccccc21,survival,[1],0.833 (inactive)
same,parasite load remaining,[2],45.3% (inactive) and 67.3% (inactive)
same,viability,[2],45.5% and 71.9%
same,fold change,[3]; [20],0.862 (inactive)
same,fold change,[3]; [21],1.27
same,cell count,[3]; [22],6810
same,cell count,[3]; [23],7910
same,z-score,[4]; [24],0.194 (inactive)
same,z-score,[4]; [25],0.365
CC(C=CC(=O)NO)=CC(C)C(=O)c1ccc(N(C)C)cc1 (configuration not stated),fold change,[3]; [20],0.905 (inactive)
same,fold change,[3]; [21],0.765
same,cell count,[3]; [22],830
same,cell count,[3]; [23],918
same,z-score,[4]; [24],-0.131 (inactive)
same,z-score,[4]; [25],-2.46
same,inhibition,"[5]; at 0.5 µM, stronger effect = higher value",124% (active)
same,inhibition,"[5]; measured here: combination with BGB IC20, at 0.005 µM",-30%
same,inhibition,"[5]; measured here: combination with BGB IC40, at 0.005 µM",-20.9%
same,inhibition,[5]; [26],-37.3%
same,inhibition,"[5]; measured here: combination with cisplatin, at 0.5 µM, stronger effect = higher value",130%
same,inhibition,"[5]; measured here: combination with cisplatin, at 5 µM, stronger effect = higher value",120%
same,inhibition,"[6]; BGB combo, at 5 µM",99.8%
same,inhibition,[6]; at 0.5 µM,92.3% (active)
same,inhibition,"[6]; cisplatin combo, at 5 µM",99.9%
same,inhibition,[6]; [27],85.6%
same,inhibition,[6]; [28],98.3%
same,inhibition,"[6]; single agent, at 5 µM",99.9%
same,inhibition,"[7]; BGB IC20 combo, at 0.005 µM",83.1%
same,inhibition,"[7]; BGB IC40 combo, at 0.005 µM",90.3%
same,inhibition,"[7]; BGB IC40 combo, at 0.05 µM",97.7%
same,inhibition,[7]; at 0.5 µM,-36.8% (inactive)
same,inhibition,"[7]; cisplatin combo, at 0.05 µM",97.7%
same,inhibition,"[7]; cisplatin combo, at 0.5 µM",-29%
same,inhibition,"[7]; cisplatin combo, at 5 µM",-20.2%
same,inhibition,"[7]; measured here: 5 uM single agent, at 5 µM",-13.2%
same,inhibition,[8]; at 0.5 µM,87.3% (active)
same,inhibition,[8]; [26],4.15%
same,inhibition,[8]; [29],99.9%
same,inhibition,[8]; [30],98.9%
same,inhibition,[9]; at 0.5 µM,98.7% (active)
same,inhibition,"[9]; measured here: with BGB IC20, at 0.5 µM",97.4%
same,inhibition,"[9]; measured here: with BGB IC20, at 5 µM",99.9%
same,inhibition,"[9]; measured here: with cisplatin IC20, at 0.5 µM",99.9%
same,inhibition,"[9]; measured here: with cisplatin IC20, at 5 µM",100%
same,inhibition,"[9]; single agent, at 5 µM",99.9%
same,inhibition,[10]; at 0.5 µM,70.4% (inactive)
same,inhibition,"[10]; measured here: combination with BGB at IC20, at 0.5 µM",75.9%
same,inhibition,"[10]; measured here: combination with cisplatin at IC20, at 0.5 µM",61.3%
same,inhibition,[11]; at 0.5 µM,89% (active)
same,inhibition,"[11]; measured here: combo with BGB at IC20, at 0.5 µM",79.1%
same,inhibition,"[11]; measured here: combo with cisplatin at IC20, at 0.5 µM",99.7%
same,inhibition,[12]; at 0.5 µM,67.5% (inactive)
same,inhibition,"[12]; measured here: inhibition with BGB combination, at 0.05 µM",-6.23%
same,inhibition,"[12]; measured here: inhibition with cisplatin combination, at 0.05 µM",29.6%
same,inhibition,[13]; at 0.5 µM,78.3% (inactive)
same,inhibition,[13]; [29],92.3%
same,inhibition,[13]; [30],103%
same,inhibition,[14]; at 0.5 µM,53.4% (inactive)
same,inhibition,"[14]; measured here: BGB combination, at 0.5 µM",39%
same,inhibition,"[14]; measured here: BGB combination, at 5 µM",63.1%
same,inhibition,"[14]; measured here: cisplatin combination, at 0.5 µM",54.4%
same,inhibition,"[14]; measured here: cisplatin combination, at 5 µM",81.3%
same,inhibition,"[15]; BGB combination, concentration series, at 5 µM",116%
same,inhibition,[15]; at 0.5 µM,68.2% (inactive)
same,inhibition,"[15]; cisplatin combination, concentration series, at 5 µM",131%
same,inhibition,[16],97% (active)
same,inhibition,[16]; measured here: combo with BGB IC20,96.5%
same,inhibition,[16]; measured here: combo with cisplatin IC20,96%
same,inhibition,[17]; at 0.5 µM,86.5% (active)
same,inhibition,"[17]; cisplatin combination, at 0.5 µM",101%
same,inhibition,"[17]; cisplatin combination, at 5 µM",104%
same,inhibition,"[17]; measured here: BGB IC40 combination 0.05 uM, at 0.05 µM",36.8%
same,inhibition,"[17]; single agent, at 5 µM",106%
same,inhibition,[18]; at 0.5 µM,83.6% (active)
same,inhibition,"[18]; cisplatin combo, at 5 µM",98.1%
same,inhibition,"[18]; measured here: BGB IC40 combination, at 0.05 µM",13.5%
same,inhibition,[18]; [29],87.1%
same,inhibition,"[18]; single agent, at 5 µM",98.2%
same,inhibition,[19]; at 0.5 µM,88.1% (active)
same,inhibition,[19]; [27],86.4%
same,inhibition,[19]; [28],88.7%
same,inhibition,"[19]; single agent, at 0.05 µM",54.1%
same,inhibition,"[19]; single agent, at 5 µM",87.3%
CC(C)(C)C(=O)OCOC(=O)[C@@H]1N2C(=O)[C@@H](N=CN3CCCCCC3)[C@H]2SC1(C)C,survival,[1],17.2 (inactive)
same,parasite load remaining,[2],86.3% (inactive)
same,viability,[2],108%
same,fold change,[3]; [20],0.956 (inactive)
same,fold change,[3]; [21],0.721
same,cell count,[3]; [22],9610
same,cell count,[3]; [23],10100
same,z-score,[4]; [24],0.579 (inactive)
same,z-score,[4]; [25],-0.414
